Records with an inconclusive call do not appear. Unmarked numbers belong to inactive results. Activity calls are given as the source filed them. Calls follow the shape of the dose curve; as a rule, active = well fitted curve in the direction sought with a large enough effect in the repeat runs; inconclusive = weak or mixed curves; inactive = no such curve, though single readings can be large; an effect the other way counts as inactive or inconclusive.
experiment: qHTS assay to identify small molecule antagonists of the retinoic acid receptor (RAR) signaling pathway (AID 1159552; also: nearly all actives have a fitted effect of over 50% in size; also: potency is read from the fitted curve at half-maximal effect); details: C3RL4 RARE luciferase reporter, retinol-stimulated, 6 h; series mostly up to 92.4 µM; activity, negative = inhibition: at the top concentration
Method in brief: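 Overnight-plated C3RL4 reporter cells get compound, then retinol to 1 uM final; plates sit 6 hr at 37 C, 5% CO2. A luciferase reagent is added and light output recorded after 30 min at room temperature.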
% is scaled to controls: 0 for no effect and ±100 for the full control effect.

SMILES	activity, negative = inhibition	Potency
N#Cc1ccc(Cl)cc1	11.3%	
CC(c1ccc(O)cc1)(c1ccc(O)cc1)c1ccc(O)cc1		61.1 µM (active)
CN1[C@@H]2CC[C@H]1CC(OC(=O)c1cc(Cl)cc(Cl)c1)C2 (stereo partly drawn)	-16.6% [at 42.5 µM]	
COc1cc(Cl)c(OC)cc1Cl	-5.57%	
CC[C@H]1C[C@H]2[C@@H]3CCC4=CC(=O)CC[C@@H]4[C@H]3CC[C@]2(C)[C@H]1O	6.72% [at 42.5 µM]	
COC(=O)c1cncn1C(C)c1ccccc1 (stereo not drawn)	0.984% [at 42.5 µM]	
COc1ccc(-c2ccccc2)cc1NNC(=O)OC(C)C	-4%	
O=[Se]=O	44.5% [at 42.5 µM]	
CCc1ccc(C(=O)NN(C(=O)c2cc(C)cc(C)c2)C(C)(C)C)cc1	-28%	
COC(=O)C(C)N(C(=O)Cc1ccccc1)c1c(C)cccc1C (stereo not drawn)	-17.6%	
CC(C)O.CC(C)O.OCCN(CCO)CCO.OCCN(CCO)CCO.[Ti]	3.01%	
ClCc1cccc(Cl)c1	20.3% [at 42.5 µM]	
CCOS(C)(=O)=O	-26.2%	
CCOP(=S)(Oc1ccc([N+](=O)[O-])cc1)c1ccccc1 (stereo not drawn)	4.68%	
c1ccc(C2CC2)c(OCC2=NCCN2)c1	-6.16% [at 42.5 µM]	
O=C(CBr)OCc1ccccc1	-4.79%	
CN1C[C@H](CNC(=O)OCc2ccccc2)C[C@@H]2c3cccc4c3c(cn4C)C[C@H]21	-7.13% [at 42.5 µM]	
C=CCN1CC[C@]23c4c5ccc(O)c4O[C@H]2C(=O)CC[C@@]3(O)[C@H]1C5	0.645% [at 42.5 µM]	
Cn1sc(Cl)cc1=O	14.2%	
CCCCc1c(C)nc(NCC)nc1OS(=O)(=O)N(C)C	-22.2%	
CCO[C@H]1O[C@@H]2OC3(C)CC[C@H]4[C@H](C)CC[C@@H]([C@H]1C)[C@@]24OO3	-0.217% [at 42.5 µM]	
C[N+](C)(C)CCCl	-2.14%	

experiment: qHTS assay to identify small molecule agonists of the retinoic acid receptor (RAR) signaling pathway (AID 1159553); details: C3RL4 RARE luciferase reporter, agonist, 6 h; series mostly up to 73.3 µM; activation: at the top concentration
Method in brief: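 RARE-luc C3RL4 cells; overnight attachment 37 C/5% CO2; compound (DMSO) 6 hr; luciferase reagent, 30 min RT; luminescence read-out.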

SMILES	activation
CCCCCCCCOC(=O)c1ccc(C(=O)OCCCCCCCC)c(C(=O)OCCCCCCCC)c1	-3.59% [at 94.8 µM]
N#Cc1ccc(Cl)cc1	-0.765%
CO/C=C(/C(=O)OC)c1ccccc1COc1cccc(C(F)(F)F)n1	-11.5%
CC(c1ccc(O)cc1)(c1ccc(O)cc1)c1ccc(O)cc1	-11%
C[C@]12CC[C@H]3[C@@H](CCC4=CC(=O)CC[C@@H]43)[C@@H]1CC[C@@H]2OC(=O)CCC1CCCCC1	-14.9%
CN1[C@@H]2CC[C@H]1CC(OC(=O)c1cc(Cl)cc(Cl)c1)C2 (stereo partly drawn)	-12.8%
COc1cc(Cl)c(OC)cc1Cl	-1.46%
Cc1c(F)c(F)c(COC(=O)C2C(/C=C(\Cl)C(F)(F)F)C2(C)C)c(F)c1F (stereo not drawn)	-2.66%
CC[C@H]1C[C@H]2[C@@H]3CCC4=CC(=O)CC[C@@H]4[C@H]3CC[C@]2(C)[C@H]1O	2.89%
COC(=O)c1cncn1C(C)c1ccccc1 (stereo not drawn)	0.604%
COc1ccc(-c2ccccc2)cc1NNC(=O)OC(C)C	-4.58% [at 94.8 µM]
O=[Se]=O	-6.11%
CCc1ccc(C(=O)NN(C(=O)c2cc(C)cc(C)c2)C(C)(C)C)cc1	-7.15%
CC(C)O.CC(C)O.OCCN(CCO)CCO.OCCN(CCO)CCO.[Ti]	-0.462%
ClCc1cccc(Cl)c1	0.0632%
CCOS(C)(=O)=O	1.53% [at 94.8 µM]
CCOP(=S)(Oc1ccc([N+](=O)[O-])cc1)c1ccccc1 (stereo not drawn)	1.34%
c1ccc(C2CC2)c(OCC2=NCCN2)c1	-2.54%
O=C(CBr)OCc1ccccc1	-5.4%
CN1C[C@H](CNC(=O)OCc2ccccc2)C[C@@H]2c3cccc4c3c(cn4C)C[C@H]21	-6.64%
C=CCN1CC[C@]23c4c5ccc(O)c4O[C@H]2C(=O)CC[C@@]3(O)[C@H]1C5	-0.239%
Cn1sc(Cl)cc1=O	0.901%
CCCCc1c(C)nc(NCC)nc1OS(=O)(=O)N(C)C	-5.61%
CCO[C@H]1O[C@@H]2OC3(C)CC[C@H]4[C@H](C)CC[C@@H]([C@H]1C)[C@@]24OO3	1.67%
NC(=O)CI	-0.325% [at 94.8 µM]
C[N+](C)(C)CCCl	-0.516% [at 94.8 µM]
